Most compounds without a hit are left out; they make up all but 0.86% or so of the library.
BJeLR viab HTS = lowers viability of BJeLR cells | BJeLR fibroblasts viability, CellTiterGlo ATP luminescence, 48 h; HRASV12, hTERT and SV40 LT/ST transformed | viability loss activity score, % (concentration not given with the values) | hit rate 0.64% among 30,000 | AID 2275; in the data active = viability loss activity score above about 50%;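 note: higher score means fewer live cells and less ATP luminescence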
A1 inhib = blocks A1 activity | caspase activation, % (test concentration not listed) | AID 2241 | MEF A1-2A-BIM cells, caspase-Glo luminescence, 3 h; percent of clofoctol signal, DMSO as zero | hit rate 0.51% among 21,000;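 active = most replicate scores above 10, or exactly half above 10 with mean activity above 10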;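 note: effector caspase 3 and 7 activity cleaving a DEVD luciferin substrate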
Large screens that a line does not name were inactive.

CCN1C[C@]2(COC)CC[C@H](O)[C@]34C1[C@H](C[C@H]23)[C@@]1(O)C[C@H](OC)[C@H]2C[C@@H]4[C@@H]1[C@H]2OC(C)=O	none
C[C@]12CC[C@H](O)C[C@H]1CC[C@@H]1[C@@H]2CC[C@]2(C)[C@@H](C3=CC(=O)OC3)CC[C@]12O	BJeLR viab HTS 91
CCOc1ccccc1C1NC(=S)NC(c2ccccc2OCC)C12C(=O)NC(=O)NC2=O (centres undefined)	none (no result: A1 inhib)
Oc1ccc2c3c1OC1[C@@H](O)CC[C@@]4(O)[C@@H](C2)N(CC2CCC2)CC[C@]314 (some centres undefined)	none
c1cncc(C2N=C(c3cnccn3)NN2)c1 (centres undefined)	none
CC(C)n1[nH]c(=O)c2c1NC(=O)CSC2c1ccc(Br)cc1 (centres undefined)	none
CC(=O)O[C@H]1CC[C@]2(C=O)[C@H]3CC[C@]4(C)[C@@H](C5=CC(=O)OC5)CC[C@]4(O)[C@@H]3CC[C@]2(O)C1	BJeLR viab HTS 111
COC1CC(O[C@H]2CC[C@@]3(C)C(CCC4C3CC[C@]3(C)C(C5=CC(=O)OC5)CCC43O)C2)OC(C)C1OC1OC(COC2OC(CO)C(O)C(O)C2O)C(O)C(O)C1O (some centres undefined)	BJeLR viab HTS 94
CCN(CC)c1nc2ccccc2c(=O)n1-c1ccccc1	none
CCOC(=S)SCc1nc2ccccc2c(=O)n1-c1ccccc1	none
C[C@H]1O[C@@H](O[C@H]2[C@@H](O)C[C@H](O[C@H]3[C@@H](O)C[C@H](O[C@H]4CC[C@]5(C)C6CC[C@]7(C)[C@@H](C8=CC(=O)OC8)CC[C@]7(O)C6CC[C@@H]5C4)O[C@@H]3C)O[C@@H]2C)C[C@H](O)[C@@H]1O (some centres undefined)	BJeLR viab HTS 113
O=C(c1noc2c1COc1ccccc1-2)N1CCC2(CC1)OCCO2	none
C[C@@]12C[C@@H](c3ccoc3)OC(=O)C1CC[C@]1(C)[C@H]2[C@H]2C=C[C@]1(O)C(=O)O2 (some centres undefined)	none
CO[C@H]1[C@@H](O)[C@@H](C)O[C@@H](O[C@@H]2C=C3C(OC(C)=O)CC4(O)C(CC[C@]5(C)[C@@H](C6=CC(=O)OC6)CC[C@]45O)[C@@]3(C)CC2)[C@@H]1O (some centres undefined)	BJeLR viab HTS 115
OCC1OC(n2cnc3cc(Cl)c(Cl)cc32)[C@@H](O)[C@H]1O (some centres undefined)	none
CC(=O)OCC(=O)[C@H]1CC[C@H]2[C@@H]3CC[C@H]4C[C@H](O)CC[C@]4(C)[C@H]3C(=O)C[C@]12C	none
COC1CC(OC2CCC3(C)C(CCC4(O)C3CC(OC(=O)c3ccccc3)C3(C)C(O)(C(C)=O)CCC43O)C2)OC(C)C1OC1CC(OC)C(OC2OC(C)C(O)C(OC)C2O)C(C)O1 (centres undefined)	none
c1ccc2c(CNCCc3c[nH]c4ccccc34)cccc2c1	none
C/C=C(/C)C(=O)O[C@H]1C(C)=C2[C@H]([C@@H]1OC(=O)CCCCCCC)[C@@](C)(OC(C)=O)C[C@H](OC(=O)CCC)[C@@]1(O)[C@H]2OC(=O)[C@@]1(C)O	A1 inhib 12
CO[C@H]1[C@@H](O)[C@@H](C)O[C@@H](OC2CCC3(C)C(CC[C@@H]4[C@@H]3CCC3(C)C(C5=CC(=O)OC5)C(O)CC43O)C2)[C@@H]1O (some centres undefined)	BJeLR viab HTS 111
C[C@]12CC[C@H](O)C[C@H]1CC[C@@H]1[C@@H]2C[C@@H](O)[C@]2(C)[C@@H](C3=CC(=O)OC3)CC[C@]12O	BJeLR viab HTS 83
CC(=O)OC1CCC2(C)C(CC[C@@H]3[C@@H]2CCC2(C)C(C4=CC(=O)OC4)CCC32O)C1 (some centres undefined)	BJeLR viab HTS 89
CC12CC[C@H]3C(CCC4(O)CC(O)CCC34O)C1(O)CCC2C1=CC(=O)OC1 (some centres undefined)	none
C/C=C(\C)C(=O)OC1C(C)=C2C(C1OC(=O)CCCCCCC)C(C)(OC(C)=O)CC(OC(=O)CCC)C1(O)C2OC(=O)C1(C)O (centres undefined)	none
